The entries come from a sample that favours hits as a whole.
IL-1B inflam inh: inhibitors of inflammasome signaling (IL-1 beta secretion); AID 743279; activity change, % at 57.5 µM; 360,000 tested, 4.7% active; THP-1 LPS/ATP IL-1B secretion, AlphaLISA, 16 h; stronger effect = lower value; in the data active means activity change below about -50%; inconclusive means mostly about -30% to -49%
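Secreted IL-1B measured by AlphaLISA bead assay after 16 h compound exposure of THP-1 cells; compounds (final up to 57.5 uM) added 1 h before LPS (250 ng/mL) and ATP (1.25 mM) stimulation; lower signal means less secretion.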
HT1080-NT tox: kills 2HG-producing HT-1080-NT fibrosarcoma cells. HT-1080-NT fibrosarcoma viability, CellTiter-Glo ATP luminescence, 48 h. Potency, µM (top dose mostly 46.1 µM), for the others: at the highest dose activity, negative = less viability, hits mostly cytotoxic. 360,000 tested, 1.6% active;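 further: NT is the 2HG producing partner of a matched IDH1 knockdown line; potency means the concentration at half of the fitted maximal effect; 0% = DMSO-treated cells and -100% = media-only wells without cells; nearly all actives have a fitted effect of over 55% in size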
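Compounds were tested in concentration-response format on HT-1080-NT cells for 48 hours at 37 degrees C. Cell viability came from CellTiter-Glo luminescence; curves were classified by r2, response magnitude and activity.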
HT1080 IDH1KD tx: kills HT-1080 cells with IDH1 knockdown | HT-1080 IDH1 knockdown viability, ATP luminescence, 48 h | Potency, µM (series often up to 46.1 µM), for inactives: at the highest dose activity, negative = toxicity, usual class: cytotoxic | 360,000 tested, 2% active | AID 686971;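 further: potency means the concentration at half of the fitted maximal effect; 0% = DMSO wells and -100% = cell-free medium wells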
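Using the IDH1-knockdown HT-1080 line run in the same batch and compound series as the NT line, viability after 48 h at 37 °C was determined by CellTiter-Glo luminescence and expressed as % activity.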
TDP1 cell noCPT: qHTS for Inhibitors of human tyrosyl-DNA phosphodiesterase 1 (TDP1): qHTS in cells in absence of CPT | DT40 Tdp1-/- hTDP1 cells, no CPT, ATP luminescence, 48 h | Potency, µM (top dose mostly 46.2 µM), for the others: at the highest dose activity change, negative = growth inhibition, most hits filed as inhibitors | 420,000 tested, 15% active; further: potency means the concentration at half of the fitted maximal effect; nearly all actives have a fitted effect of over 55% in size
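Camptothecin absent (DMSO only). Human TDP1-complemented DT40 knockout cells, 400 cells/well, 37 °C for minimum 48 hr; ATP measured via CellTiter-Glo, 30 min dark incubation, luminescence.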
ALOX12 inh: inhibitors of human 12S-lipoxygenase ALOX12; AID 1671190; 580,000 tested, 1.1% active; Potency, µM (series often up to 108 µM), inactives show at the highest dose activity change, negative = inhibition, usual class: inhibitors; purified 12hLO, xylenol orange hydroperoxide absorbance; P18054; further: potency means the concentration at half of the fitted maximal effect
Target sequence (P18054 whole entry, looked up): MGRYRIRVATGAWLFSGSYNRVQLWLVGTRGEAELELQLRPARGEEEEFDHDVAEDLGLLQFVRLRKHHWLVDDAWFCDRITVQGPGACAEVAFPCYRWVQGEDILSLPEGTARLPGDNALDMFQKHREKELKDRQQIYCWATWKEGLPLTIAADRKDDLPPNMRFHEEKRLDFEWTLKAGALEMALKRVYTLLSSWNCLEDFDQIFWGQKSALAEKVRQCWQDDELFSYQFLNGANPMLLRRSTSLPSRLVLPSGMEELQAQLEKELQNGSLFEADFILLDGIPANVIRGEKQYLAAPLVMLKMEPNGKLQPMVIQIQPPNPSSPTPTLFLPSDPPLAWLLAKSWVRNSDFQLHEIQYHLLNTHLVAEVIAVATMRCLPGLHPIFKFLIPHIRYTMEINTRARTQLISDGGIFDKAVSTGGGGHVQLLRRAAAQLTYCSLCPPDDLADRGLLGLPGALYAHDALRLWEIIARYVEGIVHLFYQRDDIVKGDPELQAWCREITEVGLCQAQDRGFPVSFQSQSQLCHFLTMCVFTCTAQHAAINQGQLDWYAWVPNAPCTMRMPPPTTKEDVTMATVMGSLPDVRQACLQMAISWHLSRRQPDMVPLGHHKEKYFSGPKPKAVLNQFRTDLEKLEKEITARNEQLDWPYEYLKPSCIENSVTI
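Purified human 12hLO at 150 nM in 25 mM Hepes, 0.01% Triton X-100, pH 7.0, preincubated 15 min at room temperature with compound. Reaction started with 40 uM arachidonic acid, 30 min at room temperature. Hydroperoxide measured by Fe-xylenol orange, 573/405 nm absorbance ratio.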
TDP1 cell CPT: DT40-hTDP1 cell growth loss with CPT | chicken DT40 Tdp1-/-;hTDP1 cells + 20 nM CPT, ATP luminescence, 48 h | Potency, µM (highest dose often 46.2 µM), for inactives: top-dose activity change, negative = growth inhibition, most hits filed as inhibitors | 420,000 tested, 12% active; further: potency means the concentration at half of the fitted maximal effect; nearly all actives have a fitted effect of over 55% in size
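Chicken DT40 Tdp1-/- cells stably complemented with human TDP1 were seeded at 400 cells/well in medium containing 20 nM camptothecin, exposed to pin-transferred compounds, and grown at 37 °C for at least 48 hr. Viability was read as ATP luminescence.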
Active calls of the source: *; ? = inconclusive; / = no result shown; [ ] = remark or other dose. Unless noted, the call rests on the fitted dose curve; in most records, active means well fitted curve in the direction sought with a large enough effect; inconclusive means small, poorly fitted or top-dose-only effect, or another doubt; inactive means no such curve, though single readings can be large; an effect the other way counts as inactive or inconclusive. Unless noted, on the % scale 0 is the no-effect control and ±100 the full control effect.

SMILES	IL-1B inflam inh	HT1080-NT tox	HT1080 IDH1KD tx	TDP1 cell noCPT	ALOX12 inh	TDP1 cell CPT
COc1cc2c(c3c1c(=O)c1ccccc1n3C)C=CC(C)(C)O2	/	/	/	/	13%	/
CC1(OC(=O)C2CCCC2)C(=O)C=C2C=C(c3ccsc3)N(C3CC3)C=C2C1=O (stereo unspecified)	-3	-22%	-1%	-27%	-8%	?
O=C(CSc1nc(-c2ccccc2)c(-c2ccccc2)o1)N1CCOCC1	-7	-16%	-19%	16µM*	0%	29µM*
CCOC(=O)N1CCN(c2nc3ccccc3nc2C(C#N)C(=O)NCCc2ccccc2)CC1 (stereo unspecified)	-2	15%	14%	21µM*	-12%	16µM*
CCCc1cc(=O)n2[nH]c(SCc3ccc(Cl)cc3)nc2n1	-72*	2%	-22%	3%	-2%	?
Cc1cccc(-c2nc(Cn3nc(C)c4c(C)onc4c3=O)c(C)o2)c1	/	/	/	/	-29%	/
CCCN(CCC)C(=O)Cn1c(=O)n(CCCCCC(=O)NCc2ccc3c(c2)OCO3)c(=O)c2sccc21	/	/	/	-16%	-17%	?
CC1(CCc2ccc3c(c2)OCO3)NC(=O)c2ccccc2N1 (stereo unspecified)	-14	?	?	?	0%	23µM*
COc1cccc(CNC(=O)C2CN(S(=O)(=O)c3cccnc3)CC23CCCCC3)c1 (stereo unspecified)	/	/	/	/	9%	/
CC(=O)Nc1ccc(/C(C)=N/NC(N)=S)cc1	/	/	/	/	28µM*	/
CC(C)Cc1cc(CN2CCC(CO)(CN3CCCC3)CC2)[nH]n1	/	/	/	/	44%	/
COc1ccc(CNc2ccc3c(c2)CCC3)cc1Br	13	-7%	0%	0%	?	-12%
C=CCNc1nc2c(c(=O)n(C)c(=O)n2C)n1CCCCCC	26	-1%	-10%	1.6µM*	-7%	3.3µM*
Cn1c(=O)c2c(nc(N/N=C/c3cccnc3)n2Cc2ccccc2)n(C)c1=O	30	-5%	-2%	26µM*	497%	12µM*
COc1cc(OC)c(-c2nn3c(-c4cc(C)[nH]n4)nnc3s2)cc1OC	/	/	/	4.5µM*	/	7.1µM*
CCCc1cc(C(=O)NNC(=S)NC)cs1	/	/	/	/	14%	/
O=[N+]([O-])c1cccc(-c2nnc3ccccn23)c1	0	-1%	4%	4%	/	6%
Cc1cc(C)n2cc(CSc3nnc(-c4ccccc4)c(-c4ccccc4)n3)nc2n1	0	-1%	5%	23µM*	0%	21µM*
CC(=O)Nc1ccc(S(=O)(=O)C(C#N)c2nc3ccccc3nc2N2CCN(C)CC2)cc1 (stereo unspecified)	/	/	/	/	-27%	/
CC1=CC(C)(C)N(S(=O)(=O)c2ccc(C)cc2)c2ccc(C)cc21	-4	3.2µM*	6.3µM*	18µM*	5%	5.8µM*
O=c1cc(CSc2ccccc2)[nH]c2ccc(F)cc12	/	/	/	16µM*	-17%	12µM*
CC(=O)Nc1ccc(/C=N/NC(=O)c2cc(-c3ccco3)nc3ccccc23)cc1	30	-10%	-8%	?	3%	-24%
NC(=S)N/N=C/c1c(Cl)cccc1Cl	/	/	/	/	4%	/
COc1ccccc1CN1CC[C@H](c2nc3ccc(C(F)(F)F)cc3[nH]2)C1	/	/	/	/	28%[176 µM]	/
CCN(CC)C(=O)c1cccc(-c2csc(C(C)(NC(C)=O)c3ccc(OC)cc3)n2)c1 (stereo unspecified)	-15	4%	0%	13µM*	10%	?
SMILES	IL-1B inflam inh	HT1080-NT tox	HT1080 IDH1KD tx	TDP1 cell noCPT	ALOX12 inh	TDP1 cell CPT
Cc1ccc(NC(=O)Cc2ccc(-n3c(C)nc4cccnc43)cc2)cc1C	/	/	/	18µM*	3%	12µM*
Cc1ccc(CN(C(=O)c2ccc(Cl)c([N+](=O)[O-])c2)C2CCS(=O)(=O)C2)o1 (stereo unspecified)	-95*	-29%	-24%	5%	4%	3%
CCOc1ccccc1NC(=O)N1CCCC(c2nc3c(nnn3Cc3ccc(C)cc3)c(=O)[nH]2)C1 (stereo unspecified)	-1	-22%	?	?	-19%	29µM*
COc1cccc(C(NC(C)=O)c2nc(-c3cnn(C)c3)cs2)c1 (stereo unspecified)	-1	8%	21%	1%	?	?
CC(=O)NC1CCN(C(=O)Cc2c(C)[nH]c3c(C)ccc(C)c23)C1 (stereo unspecified)	/	/	/	/	60%	/
Cc1ccccc1-c1nc(C#N)c(N2CCN(Cc3ccccc3)CC2)o1	/	/	/	/	-3%	/
COc1ccc(C(=O)N/C(=C\c2ccc(-c3cccc([N+](=O)[O-])c3)o2)C(=O)NCCCN2CCOCC2)cc1	-25	?	?	16µM*	?	?
CC(C)C1C(=O)N(Cc2cn(CCC3OCCO3)nn2)CCS(=O)(=O)N1Cc1ccc(-c2ccc(F)nc2)cc1 (stereo unspecified)	8	1%	1%	16µM*	?	?
CCCCCCCOc1ccc(C2CC(=O)N(C)C2=O)cc1 (stereo unspecified)	-76*	-9%	-19%	?	-8%	-2%
Cc1ccc(NC(=O)c2cc(=O)c3cc(C)cc(C)c3o2)c(C)c1	/	/	/	/	-4%	/
COc1nc(-c2ccccc2)cc(-c2ccc(OC)c(OC)c2)n1	-19	-8%	?	21µM*	-20%	?
Cc1cccc(N2CCN(C(=O)Cn3sc4nc(C)cc(C)c4c3=O)CC2C)c1 (stereo unspecified)	?	-18%	?	4.6µM*	/	3.7µM*
O=C(c1ncccn1)N1CCc2c(n(CCOc3ccccc3)n(-c3ccccc3)c2=O)C1	/	/	/	/	-14%	/
CC(NC(=O)CN1C(=O)NC2(CCCC2)C1=O)c1ccc(Cl)cc1Cl (stereo unspecified)	-19	1%	2%	?	-5%	?
COc1ccc(NC(=O)C(C)n2nc(-c3cc(C)ccc3C)c3c(c2=O)CCCC3)cc1 (stereo unspecified)	/	/	/	?	?	21µM*

High-throughput results from PubChem.
